In PubChem BioAssay AID771 (SRMLSC, 2007) one finds growth inhibition and condensed nuclei data, which are given here for 38 compounds.

This experiment is described as follows: HT29 colon tumor cell growth inhibition, primary screen, imaging, high content imaging, 48 h, CellTiter-Glo (AID 771).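 On condensed nuclei: condensed means Hoechst nuclear area under control median minus 1.5 SD.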 The note with it: HCS imaging cell count, at 10 µM, stronger effect = higher value; for condensed nuclei: measured here: percent cells with condensed nuclei. Background: ATP-based viability assays read luminescence as a measure of living cells.
Setting [1] is: measured here: ATP CellTiter-Glo viability inhibition.

The whole screen tested about 3,300 compounds, of which about 55 (2%) were called active.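 How the source made its calls: active means growth inhibition above 90%, meaning viable cell count by imaging cut by more than 90% versus vehicle controls; inactive means growth inhibition below 90%.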 For the sample, actives were picked, then their nearest neighbours and some compounds at random.

On to `CCN1CCc2c(C#N)c(N3CCCCC3)nc(NCc3ccccc3)c2C1`, for which the growth inhibition was -17.2% (inactive) and the condensed nuclei was 3.42%. Under setting [1], the growth inhibition is 20.2%.
For `COc1cccc2c(=O)c(SC(F)(F)C(F)C(F)(F)F)c(C)[nH]c12` (stereo unspecified), in that order: 91.7% (active), 11.3% and 63.5%.
For `COc1ccc2[nH]c3c(N4CCN(Cc5ccc6c(c5)OCO6)CC4)ncnc3c2c1`, in that order: 40.6% (inactive), 3.53% and 20.9%.
For `CCN(CC)c1ccc2cc(C(=O)Nc3ccccn3)c(=O)oc2c1`, in that order: -58.4% (inactive), 2.18% and -2.93%.
`Cc1c(=O)n(OCc2c(F)cccc2F)c2ccccc2[n+]1[O-]`: the growth inhibition is 7.92% (inactive) and the condensed nuclei was 2.94%. The growth inhibition under setting [1] is 2.47%.
For `CCc1[nH]nc2c1C(c1ccc(Br)s1)C(C#N)=C(N)O2` (stereo unspecified), in that order: 61% (inactive), 4.86% and 16.8%.
In the same order, the values of `N#CC1=C(SCC(=O)c2ccc(Br)cc2)NC2=C(C(=O)CCC2)C1c1ccco1` (stereo unspecified) are 68.9% (inactive), 7.14% and 54.1%.
In the same order, the values of `C=CC(O)Cc1c(C)n[nH]c1C` (stereo unspecified) are -31.7% (inactive), 2.84% and 7.27%.
`O=C(O)/C=C/c1ccc(O)c(O)c1`: the growth inhibition was -1.98% (inactive) and the condensed nuclei came to 2.21%.
For `C=CCOC(=O)C1=C(C)NC(SCC(=O)N(CC)CC)=C(C#N)C1c1ccco1` (stereo unspecified), the growth inhibition was -28.4% (inactive) and the condensed nuclei came to 2.96%. For the same compound, the growth inhibition under setting [1] was found to be -41.1%.
For `COc1cccc(C(=O)NCC(=O)n2nc(C)cc2C)c1`, in that order: -2.19% (inactive), 2.14% and -15.9%.
For `CC1CN(C2CCN(C(=O)c3ccccc3)CC2)CC(C)O1` (stereo unspecified), in that order: 92.5% (active), 3.65% and -44.3%.
For `C=CCOC(=O)C1=C(C)NC(SCC(=O)N(CC)CC)=C(C#N)C1c1ccccc1` (stereo unspecified), in that order: 54.1% (inactive), 4.29% and 3.16%.
Take `C=C1[C@@H](C)C2[C@H](Cc3ccccc3)NC(=O)[C@]23OC(=O)CC[C@H](O)CCC[C@H](C)C/C=C/[C@H]3[C@@H]1O` (stereo partly specified): the growth inhibition is 92.4% (active) and the condensed nuclei turned out to be 18.2%.
In the same order, the values of `CN(C)CCCN1c2ccccc2Sc2ccccc21` are 40.7% (inactive) and 5.02%.
`C#CCSC1=C(C#N)C(c2cccs2)C(C(=O)OCC)=C(C)N1` (stereo unspecified): the growth inhibition was -11.7% (inactive) and the condensed nuclei was 1.95%. In addition, the growth inhibition under setting [1] is -5.67%.
In the same order, the values of `O=C(O)c1ccc(COCC(F)(F)C(F)F)o1` are -17.7% (inactive), 3.29% and -10.2%.
In the same order, the values of `CCN(CC)C(=O)CSC1=C(C#N)C(c2ccco2)C(C(=O)OCCOC)=C(C)N1` (stereo unspecified) are 25.5% (inactive), 3.61% and 20.6%.
For `Cn1c(=NCC(O)COc2ccccc2)sc2ccccc21` (stereo unspecified), in that order: 25.5% (inactive), 3.63% and -13.5%.
Regarding `Cc1ccc(CNC(=O)c2cc3c(=O)n4ccccc4nc3n(Cc3ccco3)c2=N)cc1`, the growth inhibition is 38.7% (inactive) and the condensed nuclei amounted to 1.03%. In addition, the growth inhibition under setting [1] was 10.6%.
In the same order, the values of `N#CC12CCCCC1CC1CCCCC1(C#N)N2Cc1cccnc1` (stereo unspecified) are 20.9% (inactive), 2.55% and -2.93%.
For `CCOC(=O)c1ccccc1OCc1cc(/C=N/n2cncn2)ccc1OC`, in that order: 28.7% (inactive), 3.97% and 6.4%.
In the same order, the values of `c1ccc2c(c1)[nH]c1c(N3CCSCC3)ncnc12` are 57.5% (inactive), 0.5% and 9.84%.
In the case of `COC(=O)CN(c1nc(C)c(Br)c(OC)n1)S(=O)(=O)c1ccc(C)cc1`, the growth inhibition was 28.7% (inactive) and the condensed nuclei was determined as 1.9%. Further, the growth inhibition under setting [1] was 6.19%.
For `CCOC(=O)c1[nH]c2cc(OC)c(OC)cc2c1NC(=O)C(C)N1CCN(Cc2ccccc2)CC1` (stereo unspecified), the growth inhibition is 3.83% (inactive) and the condensed nuclei turned out to be 3.08%. For the same compound, under setting [1], the growth inhibition is -7.15%.
Take `CCn1cc(C(=O)NCCCN(C)C)c(=O)c2cc(F)c(N3CCN(C)CC3)cc21`: the growth inhibition was 23.8% (inactive) and the condensed nuclei stood at 4.97%. Further, the growth inhibition under setting [1] worked out at -23.1%.
In the same order, the values of `Cc1c(O)c(CN2CCCC(C)C2)cc2c3c(c(=O)oc12)CCC3` (stereo unspecified) are -14.5% (inactive), 1.69% and -14.7%.
In the same order, the values of `CCOC(=O)C1=C(C)NC(SCC(=O)Nc2nc(C)cs2)=C(C#N)C1c1cccs1` (stereo unspecified) are 95.4% (active), 11.1% and 77.6%.
In the same order, the values of `Fc1ccc2[nH]c3c(N4CCSCC4)ncnc3c2c1` are 38.7% (inactive), 4.52% and 37.9%.
Turning to `CN1CCN(Cc2c(O)c(Cl)cc3c(-c4ccccc4)cc(=O)oc23)CC1`, the growth inhibition was 8.72% (inactive) and the condensed nuclei stood at 1.6%. Also, the growth inhibition under setting [1] is -6.84%.
For the compound `CCCOC(=O)CSC1=C(C#N)C(c2ccc3c(c2)OCO3)CC(=O)N1` (stereo unspecified), the growth inhibition is 75.6% (inactive) and the condensed nuclei turned out to be 7.29%. Besides, under setting [1], the growth inhibition worked out at 56.6%.
Regarding `CCOC(=O)c1sc2c(c1C)c(=O)c(C(=O)OCC)cn2CC`, the growth inhibition was -35.2% (inactive) and the condensed nuclei came out at 0.84%. Besides, under setting [1], the growth inhibition was -21.7%.
For `COc1cccc(N2CCN(c3ncnc4c3[nH]c3ccc(F)cc34)CC2C)c1` (stereo unspecified), in that order: 91.7% (active), 4.17% and 89.4%.
On to `Cc1ccc2[nH]c3c(N4CCN(Cc5ccc6c(c5)OCO6)CC4)ncnc3c2c1`, for which the growth inhibition is 94.2% (active) and the condensed nuclei is 25.3%. Moreover, under setting [1], the growth inhibition was 91.8%.
For `CCN(CC)CCN1C(=O)C(=O)/C(=C(/O)c2c(C)[nH]c(C(=O)OC)c2C)C1c1ccccc1` (stereo unspecified), in that order: 29.2% (inactive), 11% and 26.4%.
For `CN=C1c2cc3c(Br)c(OC)ccc3n2CCN1C`, in that order: 13.5% (inactive), 1.37% and 20.4%.
In the same order, the values of `N#Cc1c(NCCN)nc(NCc2ccccc2)c2c1CCN(Cc1ccccc1)C2` are 93.1% (active), 30.8% and 87.7%.
For the compound `CCCCCNC(=O)c1c(N)n(/N=C/c2ccco2)c2nc3ccccc3nc12`, the growth inhibition was 44.5% (inactive) and the condensed nuclei is 0.77%. The growth inhibition under setting [1] amounted to 5.72%.
